From the supplement of paper PMC3484114
± gives the standard deviation.

system: OVCAR-3-derived ovarian cancer stem-like cells (spheroids); test: cell growth relative to untreated control; higher = more growth (less inhibition); settings: 2.29 µM; 96 h
Procedure, shortened: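 Stem-like cells derived from OVCAR-3 spheroids were dissociated with trypsin and seeded at 50,000 cells/mL in stem cell medium in ultra-low attachment 96-well plates, then preincubated for 24 h. Each compound was added at 2.29 uM to 4 replicate wells and left for 96 h at 37°C, 5% CO2. Viability came from TOX8 resazurin fluorescence (ex 560/em 590 nm) read after 4 h. Percent growth was expressed relative to untreated wells, after blank subtraction and removal of outliers by the Grubbs test.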

SMILES	cell growth [%]
Cc1c2oc3c(C)ccc(C(=O)N[C@@H]4C(=O)N[C@H](C(C)C)C(=O)N5CCC[C@H]5C(=O)N(C)CC(=O)N(C)[C@@H](C(C)C)C(=O)O[C@@H]4C)c3nc-2c(C(=O)N[C@@H]2C(=O)N[C@H](C(C)C)C(=O)N3CCC[C@H]3C(=O)N(C)CC(=O)N(C)[C@@H](C(C)C)C(=O)O[C@@H]2C)c(N)c1=O	8.44 ± 3.9
CCN1C=C/C(=C\C=C\c2cc[n+](CC)c3ccccc23)c2ccccc21	22.2 ± 4.2
CC1=NC(C(C)C)C(=O)O1 (centres undefined)	122 ± 74
CCCCCCCCCCCCCCCC[N+](C)(C)CCl	104 ± 17
COC1C(O)=C2C(=O)OC(C)(O)/C=C/C=C\C=C/C=C/C(c3ccccc3)NC(=O)/C=C/C=C/C=C/C=C/C2(C)C1O (centres undefined)	71.7 ± 31
C=C1C(=O)C2=CC1CCC(=O)C1(C)CCC(OC(C)=O)C(C)(C)C1CC2O (centres undefined)	30.4 ± 11
NC(=O)c1csc(C2OC(CO)C(O)C2O)n1 (centres undefined)	90.6 ± 11
CN1CCN(CCNc2ccc(CO)c3sc4ccccc4c(=O)c23)CC1	49.7 ± 14
COc1ccc(/C=C2\N=C(c3ccccc3)OC2=O)c(OCc2ccccc2)c1	69.7 ± 24
CC(CN1CC(=O)NC(=O)C1)N1CC(=O)NC(=O)C1 (centres undefined)	221 ± 43
COC(=O)c1ccc(=O)c2nc3/c(=C/O)c(O)cc(=O)c3[nH]c12	109 ± 44
CCCCCC/C=C\CCCCCCCCCc1cccc(OC)c1O	115 ± 69
CCSC(=O)N1c2ccc(OC)cc2C=CC1C#N (centres undefined)	52.9 ± 11
Cc1[nH]c(=O)[nH]c(=O)c1/C=C/C(=O)NC(CO)CC(C)C (centres undefined)	94.2 ± 22
CN1CCN(CCSC2Cc3cc(Cl)ccc3Sc3ccccc32)CC1 (centres undefined)	151 ± 26
Nc1cc2[nH]cnc2c(=O)[nH]1	77.1 ± 7.5
C[C@H]1O[C@@H](c2ccc3c(c2O)C(=O)C2=C(C3=O)[C@@]3(O)C(=O)C[C@](C)(O)C[C@@]3(O)C=C2)C[C@@H](O)[C@@H]1O	62.7 ± 8.2
C=CCOC1OC(CO[Si](C)(C)C(C)(C)C)C(OCc2ccccc2)C(OCc2ccccc2)C1OCc1ccccc1 (centres undefined)	116 ± 18
BrCCC[P+](c1ccccc1)(c1ccccc1)c1ccccc1	42.9 ± 7.3
NC1N=C(c2ccc(Cl)cc2)C2=C(N1)c1ccccc1CC2 (centres undefined)	85.7 ± 6.7

SMILES	cell growth [%]
Nc1ncnc2c(C3OC(CO)C(O)C3O)[nH]nc12 (centres undefined)	23.9 ± 5.3
COc1cc(/C=C(\C)c2ccc3c(c2)OCO3)cc(OC)c1OC	162 ± 21
COc1cc2oc3cc(=O)cc4oc(-c5ccccc5)cc(c2c2c1CCC(c1ccccc1)O2)c43 (centres undefined)	150 ± 80
O=C1C=C(Nc2cccnc2)c2ccccc2C1=O	59.3 ± 11
CCN(CC)CCNc1ccc2nc(C)n3c4ccc(OC)cc4c(=O)c1c23	34.8 ± 9.9
O=S(=O)(O)SC/C=C/CSS(=O)(=O)O	143 ± 16
CC(C)(C)N(Cc1ccc2c(c1)OCO2)C(=O)/C=C\[S+]([O-])c1ccccc1 (centres undefined)	41.6 ± 10
CN(C)CCOC1(Cc2ccc(F)cc2)CCC(C(C)(C)C)CC1 (centres undefined)	109 ± 34
CSCC(CO)NC(=O)/C=C/c1c(C)[nH]c(=O)[nH]c1=O (centres undefined)	82.8 ± 9.5
N[C@H](C(=O)O)[C@H]1ON=C(Cl)[C@H]1O	91.4 ± 16
O=C(CC1(O)C(=O)Nc2c(Cl)ccc(Cl)c21)c1ccc(Cl)cc1 (centres undefined)	142 ± 53
COc1c2c(c(OC)c3c1c(=O)c1ccccc1n3C)OCO2	97.8 ± 12
CC1(O)C=CC(=O)C=C1	116 ± 12
O=C(CC(=O)C(F)(F)F)c1csc2ccccc12	93.5 ± 13
CC[C@@]1(O)C[C@H](O[C@H]2C[C@H](N(C)C)[C@H](O[C@H]3C[C@H](O)[C@H](O[C@H]4C[C@H](O)[C@H](O)[C@H](C)O4)[C@H](C)O3)[C@H](C)O2)c2c(cc3c(c2O)C(=O)c2c(O)ccc(O)c2C3=O)[C@H]1C(=O)OC	78.9 ± 26
O=C1C=C(Nc2ccccc2C(=O)CC(=O)C(=O)Nc2ccc(Cl)cc2)c2ccccc2C1=O	49.4 ± 15
CCOC(=O)c1ccc(N=Cc2ccc(N(CCC#N)CCC#N)cc2)cc1	101 ± 20
CN(C)CCN1C(=O)c2cccc3cc(N)cc(c23)C1=O	60.2 ± 11
Cc1ccc(NC(=S)C#N)c(C)c1	89.9 ± 27
